Where “and” joins values, the source holds several entries; their conditions need not be identical. Equal values may be shown once. Where a structure was tested more than once in an assay, its records may differ in their call. Calls of active or inactive are those of the source. Unless noted, the call rests on the fitted dose curve; in most records, active means well fitted curve in the direction sought with a large enough effect in the repeat runs; inconclusive means weak or mixed curves; inactive means no such curve, though single readings can be large; an effect the other way counts as inactive or inconclusive.
Legend:
[1] = qHTS assay to test for compound auto fluorescence at 535 nm (green) in HEK293 cells (AID 720680)
[2] = qHTS assay to test for compound auto fluorescence at 460 nm (blue) in HEK293 cell free culture (AID 720681)
Summary of the method: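 Blue fluorescence (Ex 405/Em 460 nm, triamterene-equivalent) was read immediately after pin transfer of compound or DMSO into medium (DMEM, 10% FBS) without cells.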

[3] = qHTS assay to test for compound auto fluorescence at 535 nm (green) in HEK293 cell free culture (AID 720682)
Summary of the method: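 Fluorescein serves as the green reference fluorophore; each compound's intrinsic emission at 535 nm (excitation 485 nm) is reported as an equivalent amount of that dye, measured in serum-containing DMEM without cells.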

[4] = qHTS assay to test for compound auto fluorescence at 590 nm (red) in HEK293 cell free culture (AID 720683)
Summary of the method: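 Red-channel autofluorescence of compounds in culture medium (DMEM, 10% FBS), no cells, measured at 540/590 nm. Rose Bengal sodium is the reference fluorophore for equivalence.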

[5] = qHTS assay to test for compound auto fluorescence at 590 nm (red) in HepG2 cell free culture (AID 720684)
Summary of the method: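 Plate contents were MEM with 10% FBS plus test compound or DMSO, no cells. Fluorescence was recorded with 540 nm excitation and 590 nm emission.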

[6] = qHTS assay to test for compound auto fluorescence at 460 nm (blue) in HepG2 cell free culture (AID 720685)
Summary of the method: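 Compound (23 nL) or DMSO pinned into cell-free MEM with 10% FBS; blue fluorescence read at 405/460 nm excitation/emission, expressed as auto-fluorescence equivalency to triamterene.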

[7] = qHTS assay to test for compound auto fluorescence at 535 nm (green) in HepG2 cell free culture (AID 720686)
[8] = qHTS assay to test for compound auto fluorescence at 460 nm (blue) in HepG2 cells (AID 720687)
Summary of the method: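 Blue-channel autofluorescence (Ex/Em 405/460 nm, triamterene-equivalent) was measured after 1 hr compound exposure at 37 C, 5% CO2. Cells were HepG2, plated overnight at 37 C in MEM plus 10% FBS.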

[9] = target: Glucocorticoid receptor (Homo sapiens) (UniProt P04150); assay: qHTS assay to identify small molecule agonists of the glucocorticoid receptor (GR) signaling pathway (AID 720691; active means well fitted activation curve with a large enough effect in the signal ratio in the repeat runs, not every such curve was filed as active; inconclusive means weak or mixed curves, or effect the other way; inactive means no such curve, though single readings can be large or run the other way; the % refers to the signal ratio; further: potency means the concentration at half of the fitted maximal effect); conditions: GR-bla HeLa, beta-lactamase reporter ratio, 18 h
Summary of the method: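 Beta-lactamase reporter activity, read as fluorescence intensity, was measured in GR-bla HeLa cells exposed to compounds for 18 h at 37 C and then loaded with LiveBLAzer B/G FRET substrate for 2 h at room temperature.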

[10] = target: Glucocorticoid receptor (Homo sapiens) (UniProt P04150); assay: qHTS assay to identify small molecule antagonists of the glucocorticoid receptor (GR) signaling pathway (AID 720692; active means well fitted inhibition curve with a large enough effect in the signal ratio in the repeat runs, not every such curve was filed as active; inconclusive means weak or mixed curves, or effect the other way; inactive means no such curve, though single readings can be large or run the other way; the % refers to the signal ratio; further: potency means the concentration at half of the fitted maximal effect)
Summary of the method: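 Fluorescence from cleaved LiveBLAzer B/G FRET substrate reports GRE-driven beta-lactamase in HeLa cells; compounds are tested against 5 nM dexamethasone (final) over 18 h at 37 C, substrate incubation 2 h at room temperature.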

[11] = qHTS assay to identify small molecule antagonists of the glucocorticoid receptor (GR) signaling pathway - cell viability counter screen (AID 720693); further: nearly all actives have a fitted effect of over 55% in size
[12] = qHTS assay for identifying genotoxic compounds that show differential cytotoxicity against isogenic chicken DT40 cell lines with known DNA damage response pathways - wild type cell line (AID 743012); further: nearly all actives have a fitted effect of over 60% in size; further: potency means the concentration at half of the fitted maximal effect
Summary of the method: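 Quantitative HTS on parental DT40 cells: 40 h compound treatment at 37 C/5% CO2, with viability then determined by CellTiter-Glo luminescence. Values serve as the DNA repair-proficient reference for differential cytotoxicity.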

[13] = qHTS assay for identifying genotoxic compounds that show differential cytotoxicity against isogenic chicken DT40 cell lines with known DNA damage response pathways - Rev3 mutant cell line (AID 743014); further: nearly all actives have a fitted effect of over 55% in size; further: potency means the concentration at half of the fitted maximal effect
[14] = qHTS assay for identifying genotoxic compounds that show differential cytotoxicity against isogenic chicken DT40 cell lines with known DNA damage response pathways - Rad54/Ku70 mutant cell line (AID 743015); further: nearly all actives have a fitted effect of over 60% in size; further: potency means the concentration at half of the fitted maximal effect
[15] = qHTS assay to identify small molecule antagonists of the androgen receptor (AR) signaling pathway - cell viability counter screen (AID 743033; further: nearly all actives have a fitted effect of over 45% in size; further: potency means the concentration at half of the fitted maximal effect)
[16] = qHTS assay to identify small molecule antagonists of the androgen receptor (AR) signaling pathway using the MDA cell line - cell viability counter screen (AID 743041; further: nearly all actives have a fitted effect of over 45% in size; further: potency means the concentration at half of the fitted maximal effect)
Summary of the method: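 R1881-driven MDA-kb2 AR-luc cells, 3,000/well, were dosed with library compounds for 16 h; cell health came from CellTiter-Fluor fluorescence in the reporter wells.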

[17] = target: Androgen receptor (Homo sapiens) (UniProt P10275); assay: qHTS assay to identify small molecule agonists of the androgen receptor (AR) signaling pathway using the MDA cell line (AID 743040; further: nearly all actives have a fitted effect of over 20% in size)
Summary of the method: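 After a 5 h incubation at 37C and 0% CO2, MDA-kb2 reporter cells were dosed with compounds in DMSO and kept 16 h under the same conditions. Luciferase activity was then read as luminescence with ONE-Glo.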

[18] = target: Androgen receptor (Homo sapiens) (UniProt P10275); assay: qHTS assay to identify small molecule antagonists of the androgen receptor (AR) signaling pathway (AID 743035; active means well fitted inhibition curve with a large enough effect in the signal ratio in the repeat runs, not every such curve was filed as active; inconclusive means weak or mixed curves, or effect the other way; inactive means no such curve, though single readings can be large or run the other way; the % refers to the signal ratio)
Summary of the method: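 Cell line: GeneBLAzer AR-UAS-bla GripTite (HEK293). Stimulus: R1881 added after compound. Exposure: 16 h, 37C, 5% CO2. Readout: LiveBLAzer B/G FRET fluorescence after 2 h at room temperature.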

[19] = target: Androgen receptor (Homo sapiens) (UniProt P10275); assay: qHTS assay to identify small molecule agonists of the androgen receptor (AR) signaling pathway (AID 743036; active means well fitted activation curve with a large enough effect in the signal ratio in the repeat runs, with a control signal flat, not every such curve was filed as active; inconclusive means weak or mixed curves, or effect the other way; inactive means no such curve, though single readings can be large or run the other way; the % refers to the signal ratio)
Summary of the method: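 Fluorescence from a beta-lactamase FRET substrate served as read-out in AR-UAS-bla GripTite HEK293 cells. Cells were treated with DMSO-dissolved compounds for 16 h at 37C, then with LiveBLAzer B/G substrate for 2 h at room temperature.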

[20] = activation: at 62.4 µM (top of the series)
On the % scale 0 is the no-effect control and ±100 the full control effect.

Chain of Glucocorticoid receptor (Homo sapiens) (P04150 whole entry, looked up): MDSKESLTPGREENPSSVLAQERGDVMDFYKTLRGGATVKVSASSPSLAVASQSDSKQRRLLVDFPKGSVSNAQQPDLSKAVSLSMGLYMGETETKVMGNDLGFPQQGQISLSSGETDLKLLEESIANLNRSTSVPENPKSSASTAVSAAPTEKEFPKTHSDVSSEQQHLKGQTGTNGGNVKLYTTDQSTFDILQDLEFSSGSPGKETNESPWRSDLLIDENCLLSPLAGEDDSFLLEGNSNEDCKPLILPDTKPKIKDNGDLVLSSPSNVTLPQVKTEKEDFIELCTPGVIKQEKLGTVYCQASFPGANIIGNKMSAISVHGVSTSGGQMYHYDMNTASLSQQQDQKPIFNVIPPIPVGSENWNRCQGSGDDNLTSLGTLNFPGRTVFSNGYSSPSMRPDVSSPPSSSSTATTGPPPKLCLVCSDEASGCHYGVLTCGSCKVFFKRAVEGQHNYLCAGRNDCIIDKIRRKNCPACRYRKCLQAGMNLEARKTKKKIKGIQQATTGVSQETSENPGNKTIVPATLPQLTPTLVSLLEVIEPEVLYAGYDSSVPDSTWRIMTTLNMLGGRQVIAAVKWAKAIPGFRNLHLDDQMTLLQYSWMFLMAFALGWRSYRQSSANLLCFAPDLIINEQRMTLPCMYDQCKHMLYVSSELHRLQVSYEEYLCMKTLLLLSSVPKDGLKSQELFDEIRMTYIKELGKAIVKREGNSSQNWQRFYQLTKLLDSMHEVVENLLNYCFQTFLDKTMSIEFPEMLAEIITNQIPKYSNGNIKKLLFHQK
Chain of Androgen receptor (Homo sapiens) (P10275 whole entry, looked up): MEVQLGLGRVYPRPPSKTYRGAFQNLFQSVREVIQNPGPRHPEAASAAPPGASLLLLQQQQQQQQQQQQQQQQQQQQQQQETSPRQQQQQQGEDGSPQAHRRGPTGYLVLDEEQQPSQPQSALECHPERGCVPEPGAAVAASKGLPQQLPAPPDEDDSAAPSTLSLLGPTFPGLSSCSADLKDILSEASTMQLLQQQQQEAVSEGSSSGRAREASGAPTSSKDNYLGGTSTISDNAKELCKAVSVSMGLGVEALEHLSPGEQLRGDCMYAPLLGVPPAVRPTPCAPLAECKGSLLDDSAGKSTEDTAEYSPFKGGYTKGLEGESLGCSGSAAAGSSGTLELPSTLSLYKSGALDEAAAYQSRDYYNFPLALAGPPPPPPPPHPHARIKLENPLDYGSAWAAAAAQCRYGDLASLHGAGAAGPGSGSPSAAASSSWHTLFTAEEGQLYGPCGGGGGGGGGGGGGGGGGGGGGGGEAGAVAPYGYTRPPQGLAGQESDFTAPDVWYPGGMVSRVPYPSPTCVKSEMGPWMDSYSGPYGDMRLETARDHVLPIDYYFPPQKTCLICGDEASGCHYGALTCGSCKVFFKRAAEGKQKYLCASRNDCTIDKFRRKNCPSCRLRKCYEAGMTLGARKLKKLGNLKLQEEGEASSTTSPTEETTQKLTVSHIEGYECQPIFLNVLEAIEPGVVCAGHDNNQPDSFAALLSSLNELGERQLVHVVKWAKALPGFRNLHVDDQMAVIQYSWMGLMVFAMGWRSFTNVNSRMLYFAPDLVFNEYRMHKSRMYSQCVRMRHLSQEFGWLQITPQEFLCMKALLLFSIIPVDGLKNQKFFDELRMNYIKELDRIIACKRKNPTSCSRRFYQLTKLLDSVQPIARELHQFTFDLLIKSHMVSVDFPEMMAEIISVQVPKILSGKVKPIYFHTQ

COCCCC/C(=N\OCCN)c1ccc(C(F)(F)F)cc1
active: Potency [12] 6.68 µM | Potency [13] 9.44 µM | Potency [14] 10.6 µM
inactive: outcome [1] | Potency [2] | outcome [3] | Potency [4] | Potency [5] | Potency [6] | Potency [7] | Potency [8] | Potency [9, 20] | Potency [10] | Potency [11]

O=[N+]([O-])c1ccccc1Nc1ccccc1
inactive: outcome [1] | Potency [2] | outcome [3] | Potency [4] | Potency [5] | Potency [6] | Potency [7] | Potency [8] | Potency [9, 20] | Potency [11] | Potency [12] | Potency [13] | Potency [14] | Potency [15] | Potency [16]

CC(C)CCCCCCCCCCCCCCC(=O)O
inactive: outcome [1] | Potency [2] | outcome [3] | Potency [4] | Potency [5] | Potency [6] | Potency [7] | Potency [8] | Potency [9, 20] | Potency [10] | Potency [11] | Potency [12] | Potency [13] | Potency [14] | Potency [15] | Potency [16]

CCOC(=O)O[C@]1(C(=O)OCCl)CC[C@H]2[C@@H]3CCC4=CC(=O)C=C[C@]4(C)[C@H]3[C@@H](O)C[C@@]21C
inactive: outcome [1] | Potency [2] | outcome [3] | Potency [4] | Potency [5] | Potency [6] | Potency [7] | Potency [8] | Potency [11] | Potency [12] | Potency [13] | Potency [14] | Potency [15] | Potency [16]
active: Potency [9, 20] 0.0756 µM

O=C(Nc1cccc(C(F)(F)F)c1)c1cc(Br)cc(Br)c1O
inactive: outcome [1] | Potency [2] | outcome [3] | Potency [4] | Potency [5] | Potency [6] | Potency [7] | Potency [8] | activation ([9]; at 62.4 µM (top of the series)) 10.1%
active: activation [9, 20] 9.27% [inconclusive] | Potency [12] 5.31 µM and 6.11 µM | Potency [13] 5.96 µM and 7.7 µM | Potency [14] 6.68 µM and 4.86 µM | Potency [15] 4.25 µM and 4.36 µM | Potency [16] 11.9 µM and 10.9 µM

CC(C)(C)c1ccc(C(=O)O)cc1
inactive: outcome [1] | Potency [2] | outcome [3] | Potency [4] | Potency [5] | Potency [6] | Potency [7] | Potency [8] | Potency [9, 20] | Potency [10] | Potency [11] | Potency [12] | Potency [13] | Potency [14] | Potency [15] | Potency [16]

Nc1ccc2cc(S(=O)(=O)O)cc(O)c2c1N=Nc1ccccc1C(F)(F)F
inactive: outcome [1] | Potency [2] | outcome [3] | Potency [4] | Potency [5] | Potency [6] | Potency [7] | Potency [8] | Potency [9, 20] | Potency [10] | Potency [11] | Potency [12] | Potency [14] | Potency [15]

c1cc(C(c2ccc(OCC3CO3)cc2)c2ccc(OCC3CO3)cc2)ccc1OCC1CO1 (centres undefined)
inactive: outcome [1] | Potency [2] | outcome [3] | Potency [4] | Potency [5] | Potency [6] | Potency [7] | Potency [8] | Potency [9, 20] | Potency [17] | Potency [16]
active: Potency [10] 49 µM | Potency [12] 24.3 µM | Potency [14] 13.7 µM

NNC(=O)c1cccc(C(=O)NN)c1
inactive: outcome [1] | Potency [2] | outcome [3] | Potency [4] | Potency [5] | Potency [6] | Potency [7] | Potency [8] | Potency [9, 20] | Potency [11] | Potency [12] | Potency [13] | Potency [14] | Potency [15] | Potency [18] | Potency [19] | Potency [17] | Potency [16]

CC(=O)N1CCN(c2ccc(OC[C@H]3CO[C@](Cn4ccnc4)(c4ccc(Cl)cc4Cl)O3)cc2)CC1
inactive and 19.5 µM (active): Potency [15]
active: Potency [12] 10.6 µM and 3.86 µM | Potency [13] 23.7 µM and 4.33 µM | Potency [14] 21.1 µM and 6.11 µM
inactive: outcome [1] | Potency [2] | outcome [3] | Potency [4] | Potency [5] | Potency [6] | Potency [7] | Potency [8] | Potency [9, 20] | Potency [10] | Potency [11]

COc1cc(/C=C/C(=O)O[C@H]2CC[C@]34C[C@]35CC[C@]3(C)[C@@H]([C@H](C)CCC=C(C)C)CC[C@@]3(C)[C@@H]5CC[C@H]4C2(C)C)ccc1O
inactive: outcome [1] | Potency [2] | outcome [3] | Potency [4] | Potency [5] | Potency [6] | Potency [7] | Potency [8] | Potency [10] | Potency [11] | Potency [12] | Potency [13] | Potency [14] | Potency [15] | Potency [16]
active: Potency [9, 20] 1.51 µM [inconclusive]

Cc1cc2c(cc1C(F)(F)F)N(C(=O)Nc1ccc(Oc3cccnc3C)nc1)CC2
active: Potency [12] 1.24 µM | Potency [13] 0.781 µM | Potency [14] 22 µM
inactive: outcome [1] | Potency [2] | outcome [3] | Potency [4] | Potency [5] | Potency [6] | Potency [7] | Potency [8] | Potency [9, 20] | Potency [10] | Potency [11] | Potency [15]

O=C(O)c1cc(O)c2c(c1)C(=O)c1cccc(O)c1C2=O
inactive: outcome [1] | Potency [2] | outcome [3] | Potency [4] | Potency [5] | Potency [6] | Potency [7] | Potency [8] | Potency [9, 20] | Potency [10] | Potency [11] | Potency [12] | Potency [14] | Potency [15] | Potency [16]

CCCCCCCCCCCCCCCC[N+](C)(C)CCN(Cc1ccc(OC)cc1)c1ncccn1
active: Potency [12] 1.6 µM | Potency [13] 2.02 µM | Potency [14] 2.27 µM
inactive: fluorescence, % of fluorescein [1] -0.0029% [at 18.6 µM] | fluorescence, % of fluorescent control [2] -0.0676% [at 18.6 µM] | activity change [3] -0.0015% [at 18.6 µM] | fluorescence, % of fluorescent control [4] -0.016% [at 18.6 µM] | fluorescence, % of Rose Bengal [5] 0.665% [at 18.6 µM] | fluorescence, % of fluorescent control [6] -0.0338% [at 18.6 µM] | fluorescence, % of fluorescein control [7] -0.0114% [at 18.6 µM] | fluorescence, % of fluorescent control [8] 0.0553% [at 18.6 µM] | Potency [9, 20] | Potency [10] | Potency [11] | Potency [15] | Potency [16]

Reference: PubChem BioAssay (Tox21)
